Screens as filed in PubChem.
BCR signal inh – inhibitors of chronic active B-cell receptor signaling; ABC-DLBCL IkBa-CBG/CBR reporter, luminescence ratio, 4 h; Potency, µM (top dose mostly 46.1 µM), usual class: inhibitors; hit rate 0.05% among 340,000; active = well fitted inhibition curve with a large enough effect in the signal ratio, with a control signal flat, not every such curve was filed as active; inconclusive = small, poorly fitted or top-dose-only effect, or effect the other way, or a change in a side signal; the % refers to the signal ratio
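Doxycycline induced both beetle luciferases in TMD8 lymphoma cells; IKK-driven degradation limits the IkappaBalpha-fused green signal, while red luminescence normalises for cell number and nonspecific effects. Compounds tested up to 46 uM, 4 hrs.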
RORg inh – inhibitors of mouse ROR gamma transcriptional activity. AID 2551. Potency, µM (top dose mostly 53.6 µM), actives largely listed as inhibitors. hit rate 5.4% among 310,000. Drosophila S2 Gal4-RORgamma UAS-luciferase reporter, 20 h; also: nearly all actives have a fitted effect of over 60% in size
Target sequence (P51450 whole entry, looked up, the tested form may be a part): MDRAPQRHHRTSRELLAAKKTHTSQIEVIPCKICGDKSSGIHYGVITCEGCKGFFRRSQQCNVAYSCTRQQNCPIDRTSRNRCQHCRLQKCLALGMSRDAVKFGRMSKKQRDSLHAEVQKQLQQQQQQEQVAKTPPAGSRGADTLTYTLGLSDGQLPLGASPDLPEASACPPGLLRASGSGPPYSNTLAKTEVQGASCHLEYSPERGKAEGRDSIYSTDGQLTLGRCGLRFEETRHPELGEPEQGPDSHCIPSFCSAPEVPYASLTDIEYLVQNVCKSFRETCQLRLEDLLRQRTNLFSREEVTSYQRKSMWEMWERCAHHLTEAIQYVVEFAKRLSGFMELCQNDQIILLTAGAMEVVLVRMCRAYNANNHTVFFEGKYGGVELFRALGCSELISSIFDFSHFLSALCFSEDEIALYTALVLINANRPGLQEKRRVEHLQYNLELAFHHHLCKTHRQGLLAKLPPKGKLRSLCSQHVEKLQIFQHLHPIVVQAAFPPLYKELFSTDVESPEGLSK
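ROR gamma transcriptional activity was tracked as Gal4-UAS luciferase output in stably transfected Drosophila Schneider cells, with compound added 1 hr before 700 uM copper sulfate induction and a 20 hr ambient-temperature incubation.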
Giardia kill – kills Giardia lamblia; Giardia lamblia trophozoite viability; hit rate 0.15% among 340,000; AID 540267; activity change, % at 7.66 µM, hits read low; in the data active = activity change below about -80%; inconclusive = between about -30% and that limit;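 also: parasites exposed to compound for two days anaerobically before the ATP read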
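Luminescent ATP signal served as the viability read-out, measured 15-30 min after adding ATP detection reagent to trophozoites that had been incubated with compounds for 48 hrs at 37 deg C anaerobically at 100 cells/well.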
SW480 rerep – DNA re-replication induction in SW480 cells; SW480 DNA re-replication, Hoechst DNA content imaging, 48 h; Potency, µM (highest dose often 46.1 µM), hits mostly activators; hit rate 1.8% among 340,000; AID 624297; also: nearly all actives have a fitted effect of over 55% in size
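Image-based DNA-content assay: after two days of treatment, nuclei were labelled with the DNA dye Hoechst and imaged, and hits were compounds raising the count of nuclei showing high fluorescence intensity.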
Gal4-VP16 FLuc – Gal4-VP16 reporter inhibition counter-screen. Drosophila S2 Gal4-VP16 UAS-luciferase, luminescence, 20 h. Potency, µM (series often up to 53.6 µM), hits mostly inhibitors. hit rate 3.5% among 310,000;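 also: Gal4-VP16 expression switched on by copper sulfate through the metallothionein promoter; nearly all actives have a fitted effect of over 50% in size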
MCF10A rerep – inducers of DNA re-replication in MCF 10A breast cells; hit rate 2.9% among 350,000; MCF 10A DNA re-replication, Hoechst nuclear intensity, 48 h; Potency, µM (top dose mostly 46.1 µM), hits mostly activators; AID 624296; also: nearly all actives have a fitted effect of over 50% in size
Of the large screens only hits and unclear results are named; the others gave an inactive call. In the library only some 8.3% were active in any assay of this set; here they are far more common. Unless noted, calls follow the shape of the dose curve; as a rule, active = well fitted curve in the direction sought with a large enough effect; inconclusive = small, poorly fitted or top-dose-only effect, or another doubt; inactive = no such curve, though single readings can be large; an effect the other way counts as inactive or inconclusive.

CN1CC[C@@]23c4ccccc4N[C@H]1[C@]21CCN(C)[C@@H]3Nc2ccccc21	none (no result: BCR signal inh, Giardia kill, SW480 rerep, MCF10A rerep)
O=C(Nc1ccc(Cl)c(Cl)c1)C1C2C=CC3(O2)C1C(=O)N(CCN1CCCCC1)C3C(=O)NC1CCCCC1 (stereo not drawn)	SW480 rerep inconclusive, MCF10A rerep inconclusive
CCCC(O)(c1ccc(Cl)cc1)C(CN1CCOCC1)c1ccc(Cl)cc1 (stereo not drawn)	BCR signal inh inconclusive, SW480 rerep inconclusive, MCF10A rerep inconclusive
Cc1ccc(NC(=O)c2cnccn2)cc1	BCR signal inh inconclusive
CCn1c(C)nc2cc(C(=O)OC(C(F)(F)C(F)F)C(F)(F)C(F)F)ccc21	BCR signal inh inconclusive, RORg inh 7.1µM, Gal4-VP16 FLuc 7.1µM
COc1ccc(C2(C)NC(=O)N(CC(=O)Nc3ccc(-c4nc5ccc(C)cc5s4)cc3)C2=O)cc1 (stereo not drawn)	BCR signal inh inconclusive, SW480 rerep inconclusive, MCF10A rerep 18.4µM
COc1ccc(N2C(=S)NC(C)(C)CC2(C)c2ccc(OC(C)=O)cc2OC(C)=O)cc1 (stereo not drawn)	BCR signal inh inconclusive, RORg inh 10µM, Gal4-VP16 FLuc inconclusive
COc1cc(C=O)ccc1O	none (no result: BCR signal inh, Giardia kill, SW480 rerep, MCF10A rerep)
C/C(=N\NC(=O)CN(c1ccccc1)S(C)(=O)=O)c1ccccc1O	RORg inh 0.708µM, Gal4-VP16 FLuc 3.55µM
CC(C)Cn1c(-c2csc(C(C)C)c2)n[nH]c1=S	RORg inh 2µM, SW480 rerep inconclusive, MCF10A rerep inconclusive
O=C(CN1C(=O)S/C(=C\c2cccc(Cl)c2)C1=O)NC1C=CS(=O)(=O)C1 (stereo not drawn)	RORg inh 7.94µM, SW480 rerep inconclusive, MCF10A rerep 9.2µM
COc1cc(/C=C2\SC(=S)N(CCC(=O)Nc3ccccc3O)C2=O)cc(OC)c1OC	SW480 rerep inconclusive, Gal4-VP16 FLuc inconclusive
CCCCNC(=S)Nc1ccc(Cl)cc1	RORg inh 7.08µM, Gal4-VP16 FLuc inconclusive
CC(OC(=O)/C(C#N)=C/c1ccc(N(C)C)cc1)C(=O)N(C)Cc1ccccc1 (stereo not drawn)	BCR signal inh inconclusive, SW480 rerep inconclusive, MCF10A rerep 16.4µM
Fc1ccc(C2CC(c3ccco3)=NN2c2ccccc2)cc1 (stereo not drawn)	BCR signal inh inconclusive, SW480 rerep 20.6µM, MCF10A rerep 0.92µM
Cn1c(N/N=C/c2cc3ccccc3nc2Cl)nc2ccccc21	BCR signal inh inconclusive, RORg inh 1.1µM, Giardia kill -88, SW480 rerep inconclusive, Gal4-VP16 FLuc 1.3µM, MCF10A rerep inconclusive
CCOCCCNC(=O)c1cc2c(-c3ccc(Cl)cc3)nn(C)c2s1	none
O=C(O)CN1C(=O)/C(=C\c2cc(Br)ccc2OCc2ccccc2F)SC1=S	Giardia kill inconclusive, MCF10A rerep 18.4µM
Cc1cc(C)c(C)c(S(=O)(=O)N[C@@H](C)C(=O)OCc2cc(=O)n3cc(Br)ccc3n2)c1C	none
COC(=O)c1ccc(S(=O)(=O)N2CCC(C(N)=O)CC2)n1C	BCR signal inh inconclusive
Clc1ccc(-c2c[n+](Cc3ccc(Cl)cc3Cl)c3n2CCCCC3)cc1	BCR signal inh inconclusive, Gal4-VP16 FLuc 11.2µM
Cc1ccc(CSCC(=O)NCc2ccco2)cc1	none
COc1ccc2c(C)nc(Nc3nc(C)c(C)c(=O)[nH]3)nc2c1	RORg inh 5µM, Gal4-VP16 FLuc 2.8µM
CC1CCN(S(=O)(=O)c2ccc(C(=O)Nc3nnc(-c4ccco4)o3)cc2)CC1	RORg inh 0.355µM, SW480 rerep inconclusive, Gal4-VP16 FLuc 0.501µM, MCF10A rerep inconclusive
CCOC(=O)CNC(=O)c1cnc(Nc2ccccc2OC)c2ccccc12	none
COC(=O)C1=C(C)N(Cc2ccccc2)C2=C3C(=O)N(C)C(=O)C3[C@@](O)(C(=O)OC)C(=O)N2C1c1ccccc1 (stereo partly drawn)	none (no result: BCR signal inh, Giardia kill, SW480 rerep, MCF10A rerep)
COc1cccc(-c2csc(N3CCN(C(=O)C4CCCCC4)CC3)n2)c1	RORg inh inconclusive, MCF10A rerep 15µM
CCc1cc2c(nc1CC)CCN(CC/C(C)=N/OC[C@@H](C)[C@H](OCc1ccccc1)C(C)C)C2	none (no result: BCR signal inh, Giardia kill, SW480 rerep, MCF10A rerep)
O=C(NC1CCCCC1)c1sc(N2CCOCC2)nc1-c1ccccc1	MCF10A rerep 5.8µM
CCCCN1CC[C@H]2C=CC[C@@H](C(=O)Nc3ccc(Cl)cc3Cl)[C@H]2C1=O	none (no result: BCR signal inh, RORg inh, Gal4-VP16 FLuc)
COC12NC(=O)N(C)C1(OC)C(=O)N(C)C(=O)N2C (stereo not drawn)	SW480 rerep 0.65µM, MCF10A rerep inconclusive
O=C(NCc1ccccn1)Nc1ccc(Br)cc1Cl	none
COCCn1c(-c2ccccc2)nc2ccccc21	RORg inh inconclusive, SW480 rerep inconclusive, MCF10A rerep inconclusive
OC1OC[C@H](O)[C@@H](O)[C@H]1O (stereo partly drawn)	none (no result: BCR signal inh, Giardia kill, SW480 rerep, MCF10A rerep)
C=CCn1c(SCC(=O)Nc2cc(C)on2)nc2c([nH]c3ccccc32)c1=O	RORg inh inconclusive, Gal4-VP16 FLuc 11µM, MCF10A rerep inconclusive
CCOc1cc(C(=O)NC(=S)Nc2nc(C)cc(C)n2)cc(OCC)c1OCC	RORg inh 11µM, Gal4-VP16 FLuc inconclusive
Cc1ccnc(N/N=C/c2ccco2)n1	SW480 rerep 16µM, MCF10A rerep 2.9µM
Cc1n[nH]c(=S)n1/N=C/c1ccccc1OCc1ccc(Cl)cc1Cl	RORg inh 2.8µM, SW480 rerep inconclusive, Gal4-VP16 FLuc 7.1µM
c1ccc(-c2cn3nc(-c4ccccc4)c(-c4ccccc4)nc3n2)cc1	BCR signal inh inconclusive, RORg inh 22µM, SW480 rerep 9.2µM, MCF10A rerep 7.3µM
O=C(Cc1ccc([N+](=O)[O-])cc1)NCC1CCCO1 (stereo not drawn)	none
COC(=O)c1cccc2c1-c1ccccc1/C2=N/O	BCR signal inh inconclusive, RORg inh 14.1µM, Gal4-VP16 FLuc inconclusive, MCF10A rerep inconclusive
NS(=O)(=O)c1ccc(NC(=S)Nc2nn(Cc3ccc(Cl)cc3Cl)cc2Cl)cc1	RORg inh 6.31µM, SW480 rerep inconclusive, Gal4-VP16 FLuc 6.31µM
COc1ccc(CN(C(=O)COc2ccccc2OC)C2CCS(=O)(=O)C2)cc1 (stereo not drawn)	none (no result: RORg inh, Giardia kill, SW480 rerep, Gal4-VP16 FLuc, MCF10A rerep)
CCCn1c(=O)c2c(C(F)(F)F)cc(-c3ccco3)nc2n(CCC)c1=O	MCF10A rerep inconclusive
Cn1c(SCc2ccccc2Cl)nc2ccccc21	RORg inh inconclusive, MCF10A rerep inconclusive
COc1cc(OC)cc(C(=O)NC(=S)Nc2nnn(C)n2)c1	BCR signal inh inconclusive, RORg inh inconclusive, Gal4-VP16 FLuc 25.1µM
CCn1c(CNC(=O)Cc2ccc(OC)cc2)n[nH]c1=S	none
COc1cc(/C=N/OCC(=O)NC2CCCCC2C)ccc1OCc1ccc(Cl)cc1 (stereo not drawn)	BCR signal inh inconclusive, RORg inh inconclusive, MCF10A rerep 16µM
Cc1ccc2cn[nH]c2c1NC(=S)NC(=O)c1ccccc1	RORg inh inconclusive
COc1ccc(N(Cc2cc3cccc(C)c3[nH]c2=O)C(=O)C2CCCO2)cc1 (stereo not drawn)	none
COc1ccc2c(c1)[C@H]1[C@H](CO2)[C@H](c2ccccc2)[C@]2(C)C(=O)N(CC3CCCO3)CC(=O)N12 (stereo partly drawn)	none (no result: RORg inh, Gal4-VP16 FLuc)
Cc1onc(-c2c(F)cccc2Cl)c1C(=O)NC(=S)NC1CCSC1=O (stereo not drawn)	RORg inh 7.1µM, Gal4-VP16 FLuc 7.1µM, MCF10A rerep inconclusive
O=C1NC[C@H](c2ccccc2)N1	none (no result: BCR signal inh, Giardia kill, SW480 rerep, MCF10A rerep)
